Bioassay records deposited in PubChem BioAssay by The Scripps Research Institute Molecular Screening Center.
Sampled rows, rich in hits. Any-hit rate of the full collection: about 3.5%.
MITF primary: blocks human microphthalmia-associated transcription factor; O75030; AlphaScreen MITF homodimerization, bead proximity signal; inhibition, % at 2.6 µM; hit rate 0.91% among 650,000; AID 1259374; in the data active = inhibition above about 50%;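 also: 0% = vehicle wells with protein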
GPR151 ag: activators of human GPR151; Q8TDV0; PathHunter beta-arrestin GPR151 cells, luminescence; hit rate 1% among 650,000; activation, % at 11.2 µM; AID 1508602; in the data active = activation above about 4.9%;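 also: 0% = median of compound wells and 100% = cells with positive control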
TEAD-YAP block: TEAD-YAP interaction inhibition; HEK-TIYL cells, TEAD-Gal4/YAP UAS-luciferase luminescence; inhibition, % at 9.12 µM; hit rate 1.4% among 640,000; AID 1259422; in the data active = inhibition above about 32%;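 also: 0% = median of test compound wells and 100% = reference inhibitor wells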
FBW7 activator: activators of human E3 ligase FBW7. AlphaScreen FBW7–phospho-cyclin E peptide binding, activator screen. normalized activity (activation), % at 26.1 µM. hit rate 0.13% among 650,000. Q969H0; in the data active = normalized activity above about 1.9%;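 also: purified mutant Fbw7 with reduced substrate affinity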
Target sequence (Q969H0 whole entry, looked up): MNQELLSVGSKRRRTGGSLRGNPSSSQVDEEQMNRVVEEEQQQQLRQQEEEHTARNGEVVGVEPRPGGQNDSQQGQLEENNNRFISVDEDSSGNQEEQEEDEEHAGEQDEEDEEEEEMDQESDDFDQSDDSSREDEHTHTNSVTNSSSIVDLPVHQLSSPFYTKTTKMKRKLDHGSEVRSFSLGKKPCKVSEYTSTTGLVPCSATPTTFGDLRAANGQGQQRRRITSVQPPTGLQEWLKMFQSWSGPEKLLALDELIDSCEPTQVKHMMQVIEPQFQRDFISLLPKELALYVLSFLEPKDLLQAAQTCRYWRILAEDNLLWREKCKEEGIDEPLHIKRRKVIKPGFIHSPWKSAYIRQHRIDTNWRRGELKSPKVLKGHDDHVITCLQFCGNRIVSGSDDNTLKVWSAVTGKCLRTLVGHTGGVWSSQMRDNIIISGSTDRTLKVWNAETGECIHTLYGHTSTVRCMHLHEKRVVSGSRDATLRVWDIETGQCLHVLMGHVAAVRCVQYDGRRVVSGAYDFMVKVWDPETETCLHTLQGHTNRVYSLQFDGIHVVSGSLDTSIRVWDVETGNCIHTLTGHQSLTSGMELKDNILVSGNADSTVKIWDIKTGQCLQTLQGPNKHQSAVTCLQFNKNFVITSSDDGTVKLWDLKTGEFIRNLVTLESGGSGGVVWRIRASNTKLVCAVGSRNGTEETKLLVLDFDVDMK
* marks the source's active call; other numbers are inactive results; ! = repeats disagree.

SMILES | MITF primary | GPR151 ag | TEAD-YAP block | FBW7 activator
CCn1c(N2CCC(C(=O)NC3CCN(Cc4ccccc4)CC3)CC2)nc2ccccc21 | 9 | 0 | 39* | 0
CC1=NNC(=O)C1CC(=O)N/N=C/c1cccnc1 (configuration not stated) | 0 | 0 | -4 | 0
Cc1ccc(NC(=O)C(=O)NCC2CCCN2S(=O)(=O)c2ccc(C)cc2)cc1 (configuration not stated) | 8 | -1 | 4 | 1
O=C(Nc1cccc(Cl)c1N1CCC(NC2CC2)CC1)c1ccc(Br)o1 | 8 | 1 | -4 | 0
Brc1ccc2cnc(Nc3ccc(-n4cnc(N5CCOCC5)n4)cc3)nc2c1 | 9 | 1 | 1 | 0
COc1ccccc1N1CCN(C(=O)c2nc(SC)ncc2Cl)CC1 | -18 | 4 | 49* | 0
CC(C)(C)C1CCc2onc(C(=O)NC3CCCC3)c2C1 (configuration not stated) | 13 | 1 | 0 | 2.6*
O=C(CCC1CCCC1)N1CCC[C@@H]1Cn1nc(-c2cccs2)ccc1=O | 15 | 0 | 5 | 0
c1ccc(COCCn2cc(-c3ccncn3)cn2)nc1 | 8 | -3 | -1 | 0
CC1(Cc2ccc(Cl)s2)C(=O)Nc2ccc(-c3cccnc3)cc21 (configuration not stated) | 13 | 3 | 33* | 0
CCCc1cc(=O)[nH]c(SCC(=O)Nc2ccccc2)n1 | -33 | -1 | -7 | 0
O=C(Nc1ccc(N2CCOCC2)cc1)c1cccc(Cl)n1 | 12 | -11 | 60* | 0
O=S(=O)(Cc1ccccc1Cl)NCC1(c2ccccc2)CCOCC1 | -16 | -1 | -2 | 0
Cc1ccc2nc(-c3cccc(Cl)c3)cn2c1 | 7 | -8 | 77* | 0
O=Cc1ccccc1OCc1ccc2c(c1)OCO2 | 7 | -4 | -51 | 0
CC(C)NC(=O)N1CCC(c2nnc(C(C)C)o2)CC1 | -9 | -1 | -4 | 0
COc1ccc(F)cc1S(=O)(=O)Nc1ccc2nc(C)n(-c3ccc(Cl)cc3)c(=O)c2c1 | 24 | 1 | 23 | 1
COc1ccc(Cl)cc1C(=O)N1CCN(c2ccccc2F)CC1 | 0 | 4 | 34* | 0
O=C(N/N=C/c1cccc(O)c1)C(O)c1ccccc1 (configuration not stated) | -10 | -2 | -14 | 0
CCCn1cc(NC(=O)c2cc(-c3ccccc3OCc3ccccc3)no2)cn1 | 13 | 2 | 43* | 0
O=C(NCCC1=CCCCC1)c1cccnc1SCc1cccc(Br)c1 | 5 | 1 | -3 | 0
CC1=C(C(=O)OC(C)C)C(c2ccncc2)C2=C(CC(c3ccccc3)CC2=O)N1 (configuration not stated) | 8 | 0 | 9 | 2.1*!
COc1cccc(-c2cc(C(=O)N3CCCC3)no2)c1 | 10 | -4 | 38* | 0
CC1=C(C#N)C(c2cc(Cl)ccc2OC(F)F)C(C#N)=C(C)N1 | -5 | -1 | 44* | 0
CCOC(=O)C1(Nc2ccccc2)Sc2cc(C)ccc2NC1=O (configuration not stated) | 20 | 2 | 63* | 0
SMILES | MITF primary | GPR151 ag | TEAD-YAP block | FBW7 activator
COc1cc(C(=O)N2CCN(c3cccc(Cl)c3)CC2)cc(OC)c1OC | 3 | 1 | 52* | 0
CCOC(=O)c1[nH]c(C)c(CN(C(C)=O)c2ccc(OCC)cc2)c1C | -1 | 2 | 52* | 0
O=C1/C(=C/c2ccc(-c3ccc(Br)cc3)o2)C=C(c2ccccc2)N1c1cccc(Cl)c1Cl | 6 | -2 | -8 | 0
CCCNc1ccnc2c(-c3cccc(/C=C/C(=O)O)c3)cnn12 | -19 | -1 | 64* | 0
Cc1cccc(OC(=O)c2ccco2)c1C | -7 | 0 | 0 | 0
CCOC(=O)c1cc2cccc(NS(=O)(=O)c3ccc(OC)cc3)c2[nH]1 | -4 | 0 | 52* | 0
Cc1ncn(-c2ccc(Nc3nccc(-c4ccc(C#N)c(N5CCC(O)CC5)c4)n3)cc2)n1 | 31 | 0 | 69* | 0
COc1ccc2oc(-c3cccs3)cc(=O)c2c1 | 3 | -6 | 43* | 0
c1ccc(Cc2nc(NCC3COc4ccccc4O3)c3c4c(sc3n2)CCCC4)cc1 (configuration not stated) | 9 | 1 | -6 | 0
Cc1cc(NS(=O)(=O)c2ccc(Cl)cc2)nn1CC(=O)NCc1ccco1 | -1 | 1 | -8 | 0
COC(=O)c1cccc(NC(=O)COc2ccccc2Cl)c1 | 7 | 0 | 31 | 0
O=C(CC1CCC1)Nc1cc(Cl)ccc1Cl | 1 | 0 | 6 | 0
